High-throughput results as filed in PubChem.
Cycloheximide cs – Cycloheximide Counterscreen for Small Molecule Inhibitors of Shiga Toxin; cell reporter, cycloheximide protein synthesis inhibition counterscreen; hit rate 12% among 300,000; max response, %; AID 2314, 2010; in the data active means max response mostly above about 13%, no sharp cut-off; inactive means mostly below about 14%; further: read at 38.3 µM for the half of the compounds with a filed dose; 0% is about no effect
Shiga toxin inh – A qHTS for Small Molecule Inhibitors of Shiga Toxin; Vero cells, Shiga toxin protein synthesis inhibition reporter; inhibition, % at 38.7 µM; hit rate 9.2% among 290,000; in the data active means inhibition mostly above about 28%, no sharp cut-off; inactive means mostly below about 43%; further: 0% is about no effect
FMDV antiviral – High Throughput Screening for Foot and Mouth Disease Virus Antivirals; FMDV antiviral cell-based qHTS; AID 1159524, 2015; Potency, µM (titrated, usually from 57.9 µM), inactives show top-dose activity change, negative = inhibition, actives largely listed as inhibitors; hit rate 1.2% among 410,000; calls by dose curve; tested in HEK293T cells; further: read-out not given here; potency means the concentration at half of the fitted maximal effect; on the % scale 0 is the no-effect control and ±100 the full control effect; nearly all actives have a fitted effect of over 45% in size
Sm TGR block – qHTS Assay for the Inhibitors of Schistosoma Mansoni Peroxiredoxins; hit rate 3% among 360,000; Potency, µM (series often up to 114 µM), for inactives: at the highest dose activity change, negative = inhibition, actives largely listed as inhibitors; purified TGR, DTNB reduction, TNB absorbance 405 nm; Schistosoma mansoni thioredoxin glutathione reductase (TGR), Q962Y6; active means well fitted inhibition curve with a large enough effect; inconclusive means small, poorly fitted or top-dose-only effect; inactive means no such curve, though single readings can be large or run the other way; further: potency means the concentration at half of the fitted maximal effect; on the % scale 0 is the no-effect control and ±100 the full control effect; nearly all actives have a fitted effect of over 60% in size
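TGR 20 nM + NADPH 100 uM (dispensed conc.), cpd preinc 15 min RT; start with NADPH (500 uM addition) then DTNB (15 mM addition). Kinetic TNB absorbance, 405 nm filter. Four-parameter Hill fit across titration.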
Starred values were filed as active, the others as inactive; ? = inconclusive; nt = no result given. Sampled rows, rich in hits. Any-hit rate of the full collection: about 12%.

SMILES	Cycloheximide cs	Shiga toxin inh	FMDV antiviral	Sm TGR block
Oc1ccc(-c2n[nH]c(C(F)(F)F)c2-c2ccccc2)c(O)c1	0	-10	20µM*	2%
CCS(=O)(=O)c1ccc2oc(Nc3ccccc3C)nc2c1	54*	69*	54%	-21%
CC(=NO)c1ccc2c(c1)Cc1cc([N+](=O)[O-])ccc1-2	nt	nt	18%	nt
O=C(Nc1cc2c(cc1Cl)OCCCO2)c1ccc(F)cc1	89*	114*	11%	5%
COc1ccc(-c2nc(-c3ccc(C(=O)O)cc3)no2)cc1	nt	nt	-79%	nt
CCOc1ccc(C(=O)Nc2ccc3c(c2)OCCO3)cc1	34*	49*	-20%	?
Cc1cccc(NC(=O)C2CCN(c3nnc(C)c4c(C)n(-c5ccccc5)nc34)CC2)c1C	nt	nt	-9%	4%
CCN1C(=O)S/C(=C\c2ccc(N3CCOCC3)cc2C)C1=O	27*	133*	-8%	1%
CN(C)/C=C/c1onc(-c2c(F)cccc2Cl)c1C#N	27*	109*	6%	1%
Cc1cccc(NC(=O)CN2CCSc3ccccc32)c1	34*	49*	-10%	-21%
CCn1cc(Cl)c(C(=O)Nc2cc(C(=O)OC)cc(C(=O)OC)c2)n1	-4	-8	-13%	6%
O=C(Nc1ccc(Cl)cc1)Nc1csc([N+](=O)[O-])c1	30*	100*	0%	5%
CCC(=O)Nc1cccc(-c2ccc(N3CCC(C)CC3)nn2)c1	45*	64*	-74%	1%
COc1cccc(-n2c(SCC(=O)Nc3ccc4c(c3)OCO4)nc3c([nH]c4ccccc43)c2=O)c1	nt	nt	-23%	12%
Cc1ccc(CCC(=O)Nc2ccc(Cl)cc2)o1	18*	nt	16%	-26%
COc1cc2c(cc1OC)C(c1cc(Br)ccc1O)N(C(C)=O)CC2 (stereo unspecified)	nt	nt	-17%	nt
COc1ccccc1CN1CCN(C2CCN(C(=O)Nc3ccccc3)CC2)C(=O)C1=O	nt	nt	-14%	2%
CC(C)n1c(SCC(=O)Nc2nc3c(s2)CCCC3)nc2c1c(=O)n(C)c(=O)n2C	2	-9	25µM*	-16%
CC(=O)NCc1ccc(C(=O)CCl)s1	5	22	28µM*	14µM*
COc1ccc(CNC(=O)c2cccc3c(-c4cnn(C)c4)coc23)cc1OC	nt	nt	16µM*	nt
O=C(CSc1nnc(COc2ccc(Cl)cc2Cl)o1)Nc1ccccn1	28*	60*	2%	-1%
O=C(Nc1ccc2oc(-c3ccc(Cl)c(Cl)c3)nc2c1)c1ncn[nH]1	27*	66	75%	3%
CCCc1nc(SCc2ccccc2Cl)n[nH]1	24*	23	34%	2%
CCCC(=O)N1c2ncnn2C2(CCCCC2)[C@@H]2CCCC[C@@H]21	nt	nt	-15%	-3%
CCOC(=O)c1sc(N/N=C/c2ccc(N(C)C)cc2)nc1C	6	9	2%	2%
SMILES	Cycloheximide cs	Shiga toxin inh	FMDV antiviral	Sm TGR block
Cc1ccc(CN2C(=O)c3ccccc3Sc3ccc(C(=O)N4CCOCC4)cc32)cc1	nt	nt	2%	1%
COc1ccc(C(C)=O)cc1COC(=O)c1ccc2c(c1)OCO2	1	55	-9%	?
O=C(OCC#CCSc1nnc(-c2ccccc2)o1)c1ccco1	7	29	28%	0%
Cc1cc(/C=C2/NC(=O)N(c3ccccc3)C2=O)c(C)n1C(C)C	40*	41*	9%	-10%
C/C(Cn1nnc([N+](=O)[O-])n1)=N\NC(=O)c1cccc(Cl)c1	20*	44*	nt	-8%
CCOC(=O)c1sc(N=Nc2c(O)[nH]c(=O)[nH]c2=O)c(C(=O)OCC)c1C	1	-3	nt	0%
CCCOc1ccc(-c2nc(OCC)c3ccccc3n2)cc1	11	32*	nt	8%
CCCN1CCN(C(=O)c2ccccc2-c2nc3ccccc3s2)CC1	-1	-15	-7%	-23%
CC(/C=C/c1ccccc1)=N/NC(=O)CNC(=O)c1ccc2c(c1)OCO2	-3	-7	-3%	-9%
Cc1[nH]n(-c2ccccc2)c(=O)c1C=NC1CCCCC1	14*	49*	37%	9%
Cc1nc(Nc2cccc(Cl)c2)c2oc3ccccc3c2n1	20*	31*	-25%	1%
Cc1cc(O)ccc1Cl	nt	nt	22%	nt
CCOC(=O)c1cnc2c(Cl)cc(Cl)cc2c1NCCCN1CCOCC1	-3	nt	-29%	13µM*
COc1ccccc1NC(=O)c1oc2ccc(C)cc2c1C	34*	101	20%	0%
O=C(/C=C/c1ccccc1)c1ccc2c3c(cccc13)CC2	30*	74*	4%	3%
Cc1cc(OCC(=O)Nc2ccncc2)c(C)cc1Br	-1	-4	0%	1%
CC1CCN(S(=O)(=O)c2ccc3c(c2)N(CC(=O)NCCN(C)C)C(=O)CO3)CC1	nt	nt	-7%	0%
COc1ccc(-n2c(C)nn(C)c2=O)cc1	-6	-4	8%	2%
Cc1ccc2c(c1)c1c(c(=O)n(Cc3ccccc3)c(=O)n1Cc1ccccc1F)n2C	nt	nt	6%	-1%
Cc1nc(C(=O)NC2CCOCC2)sc1C1(C)CC(c2ccccc2)=NO1 (stereo unspecified)	11*	22	-25%	-10%
O=C(CSc1nnc(-c2ccc(Cl)cc2)n1Cc1ccco1)Nc1ccc2c(c1)OCCO2	11	4	?	25µM*
CCC(C)N1C(=O)S/C(=C/c2ccc(N3CCOCC3)cc2C)C1=O (stereo unspecified)	56*	87*	12%	2%
Cc1ccc2c(c1)c1c(c(=O)n(-c3cccc(Cl)c3)c(=O)n1CC(=O)NCC1CCCO1)n2C (stereo unspecified)	nt	nt	-1%	-11%
CCn1ccnc1CN(C)Cc1nc(CCC(C)C)no1	23	37	18%	-10%
Cc1cc(Nc2ccc(Cl)cc2)nc(-c2ccccc2O)n1	15	46	20%	0%
SMILES	Cycloheximide cs	Shiga toxin inh	FMDV antiviral	Sm TGR block
O=C(NCc1ccccc1Cl)C(=O)NCC1OCCN1S(=O)(=O)c1cccs1 (stereo unspecified)	21*	28	8%	-3%
Cc1nc(S/C(=C/c2ccc(-c3cc(Cl)ccc3C)o2)C(=O)O)n[nH]1	29*	103*	3%	?
Cc1ccccc1NCc1ccc(O)c2ncccc12	-2	-3	?	0%
Oc1ccccc1-c1cc(-c2ccc3c(c2)OCCO3)n[nH]1	32*	47	nt	-15%
COc1ccccc1CNC(=O)CSC1=NCCS1	19*	28	21%	-15%
CCCN1CCCc2cc(CN(CCCN3CCOCC3)C(=O)Nc3ccc(CC)cc3)ccc21	nt	nt	-7%	-30%
CC1=NN(c2ccccc2)C(=O)C1N=Nc1ccc(S(N)(=O)=O)cc1 (stereo unspecified)	1	-3	-17%	9%
Cc1ccc(O)c(NC(=O)C2=CC(c3ccco3)=NS(=O)(=O)N2C)c1	2	8	-16%	-2%
COc1ccc(NC(=O)N2CC[C@@]3(CCCN(S(C)(=O)=O)C3)C2)cc1	nt	nt	-5%	nt
